Out of some 360,000 compounds screened, about 10,000 (2.8%) were called active. Another 4% or so got no clear call; they are omitted. Calls come from the whole dose curve; as a rule, active = well fitted inhibition curve with a large enough effect; inconclusive = small, poorly fitted or top-dose-only effect; inactive = flat fitted curve, though single readings scatter. What follows is part of a selection rich in actives, with near analogues and random picks from the rest.
target: Serine/threonine-protein kinase PLK1 (Homo sapiens) (UniProt P53350); assay: qHTS for Inhibitors of PLK1-PDB (polo-like kinase 1 - polo-box domain): Primary Screen; conditions: Plk1 PBD binding of FITC phosphopeptide, fluorescence polarization; note: nearly all actives have a fitted effect of over 65% in size; for max response, negative = inhibition: series mostly up to about 57 µM
% is set by controls: 0 for no effect and ±100 for the full control effect; potency is the fitted concentration of half-maximal effect.

Serine/threonine-protein kinase PLK1 (Homo sapiens), sequence (P53350 whole entry, looked up, the tested form may be a part): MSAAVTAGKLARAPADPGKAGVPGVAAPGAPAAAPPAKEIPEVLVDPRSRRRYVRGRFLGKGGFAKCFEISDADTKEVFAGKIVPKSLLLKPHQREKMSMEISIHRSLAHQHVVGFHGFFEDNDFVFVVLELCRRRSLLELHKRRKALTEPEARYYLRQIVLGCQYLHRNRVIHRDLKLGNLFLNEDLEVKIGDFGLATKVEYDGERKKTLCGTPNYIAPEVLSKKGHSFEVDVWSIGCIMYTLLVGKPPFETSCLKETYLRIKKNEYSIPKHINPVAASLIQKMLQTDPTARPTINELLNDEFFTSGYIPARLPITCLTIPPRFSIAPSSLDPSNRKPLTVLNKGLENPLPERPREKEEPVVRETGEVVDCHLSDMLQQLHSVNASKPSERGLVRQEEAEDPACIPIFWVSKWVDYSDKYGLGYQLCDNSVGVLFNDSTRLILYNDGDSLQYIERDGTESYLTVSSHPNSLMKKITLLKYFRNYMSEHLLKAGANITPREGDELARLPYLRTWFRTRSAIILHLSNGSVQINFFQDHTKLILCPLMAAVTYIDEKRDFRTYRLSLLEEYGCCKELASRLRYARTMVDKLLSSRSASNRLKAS

SMILES | max response, negative = inhibition | Potency
CCOC(=O)c1c(-n2cnnn2)sc(C)c1C | – | 26.7 µM (active)
O=C(O)c1ccccc1CSc1nc2ccccc2s1 | – | 8.44 µM (active)
Fc1ccc(Nc2nnns2)cc1 | – | 13.4 µM (active)
COc1cccc(-n2c(=S)sc3c(=O)n(-c4ccccc4C)c(SCC(=O)O)nc32)c1 | -8.81% (inactive) | –
CCn1c(SC)nc(O)c(C(c2ccc(OC)c(O)c2)c2c(O)nc(SC)n(CC)c2=O)c1=O | – | 16.8 µM (active)
C[C@@H]1CCCCO[C@H](CN(C)Cc2ccccc2)[C@@H](C)CN([C@H](C)CO)C(=O)c2cc(NS(=O)(=O)c3ccc(Cl)cc3)ccc2O1 | -7.57% (inactive) | –
COc1ccc(C)cc1NC(=O)NCc1ccccn1 | 3.53% (inactive) | –
CC(C)(C)NC(=O)NC(=O)COC(=O)Cn1c(C(F)(F)F)nc2ccccc21 | -11.6% (inactive) | –
CC1=NN(C(N)=S)C(=O)C1N=Nc1cc(Cl)ccc1Cl (configuration not stated) | – | 26.7 µM (active)
COC(=O)CNC(=O)c1ccccc1[N+](=O)[O-] | -2.66% (inactive) | –
Cc1cc(C)n2c(Nc3c(C)cccc3C)c(CCc3ccccc3)nc2n1 | -7.58% (inactive) | –
C[C@H](CO)N1C[C@H](C)[C@@H](CN(C)C(=O)Nc2ccc3c(c2)OCO3)Oc2c(cccc2N(C)C)C1=O | -11.3% (inactive) | –
N#Cc1c(-c2cccs2)nc(SCC(=O)c2ccc(Br)cc2)[nH]c1=O | – | 26.7 µM (active)
Cc1ccc(C(=O)NCC(=O)NCc2cc(=O)n(C)c(=O)n2C)cc1 | – | 26.7 µM (active)
Cc1oc(-c2ccccc2Cl)[n+]([O-])c1C | -3.14% (inactive) | –
O=C(C=CC(=O)Nc1ccc(F)cc1F)Nc1ccc(F)cc1F | 0.443% (inactive) | –
CCC(C)NC(=O)CCCc1ccccc1 (configuration not stated) | -5.23% (inactive) | –
CCCCOCCCNC(=O)C[C@@H]1C[C@@]2(C(=O)OCC)CCCC=C2N(CCC2=CCCCC2)C1=O | 4% (inactive) | –
CN1CCN(CCCNC(=O)c2ccc(/C=C3\Oc4ccccc4N(Cc4ccc(Cl)cc4)C3=O)cc2)CC1 | -4.87% (inactive) | –
O=S1(=O)CC(N2CCN(CCO)CC2)CN1Cc1cn(Cc2ccc(Cl)cc2)nn1 (configuration not stated) | -4.51% (inactive) | –
O=c1oc2ccccc2cc1-c1cn(-c2ccccc2)c(=S)[nH]1 | -16.2% (inactive) | –
COc1ccc(S(=O)(=O)N2CCCCC2)cc1C(=O)NC1CCS(=O)(=O)C1 (configuration not stated) | 5.08% (inactive) | –
NS(=O)(=O)c1ccc(CNC(=O)c2cnccn2)cc1 | – | 16.8 µM (active)

SMILES | max response, negative = inhibition | Potency
CN(C)c1nc(NN)nc(Nc2ccc(F)cc2)n1 | 4.54% (inactive) | –
O=C(N/N=C\c1cccc(Br)c1)c1ccccc1-n1cccc1 | -3.78% (inactive) | –
CC(C)C[C@@H](COCc1ccc(Cl)cc1)N1CCN(C(=O)c2ccc(Cl)cc2Cl)CCC1=O | -7.05% (inactive) | –
Cc1cccc(N2C(=O)c3ccc(C(=O)Nc4cccc(C(=O)O)c4)cc3C2=O)c1 | 2.25% (inactive) | –
CN(Cc1c(F)cccc1Cl)C(=O)COC(=O)Cn1cnc2ccccc2c1=O | -0.103% (inactive) | –
Cc1cc2nc(-c3ccc(Cl)cc3)c(Cc3cccc(F)c3)n2c(C)c1Br | -18.5% (inactive) | –
CCOc1ccc(OCC)c(NC(=O)CCS(=O)(=O)c2ccc(C)cc2)c1 | -5.07% (inactive) | –
COCCCNc1ccn2nc(-c3ccc(CC(C)C)cc3)cc2n1 | -1.25% (inactive) | –
O=C(Nc1ccc(F)cc1)c1ccc(S(=O)(=O)NCc2cccnc2)cc1 | -1.16% (inactive) | –
O=C(OCC(=O)N1CCCCCC1)c1cccc(Cl)c1Cl | -1.69% (inactive) | –
COc1ccc(N(C)C(=O)CCS(=O)(=O)c2cccc3nsnc23)cc1 | -20.6% (inactive) | –
COc1ccc(CCCNC(=O)C2Cc3c(-c4cccc(C(N)=O)c4)ccnc3O2)cc1 (configuration not stated) | -3.93% (inactive) | –
C#CC(CCN1CCCCC1)(OC)c1ccccc1 (configuration not stated) | -7.33% (inactive) | –
CCc1nc2c(OCCOc3ccccc3)cccn2c1N(C)C(=O)c1cccs1 | -1.33% (inactive) | –
O=C(NC(=S)Nc1ccc(S(=O)(=O)N2CCOCC2)cc1)c1ccccc1[N+](=O)[O-] | – | 33.6 µM (active)
CC1(C(=O)NCc2ccco2)Cc2c(-c3ccc4c(c3)OCO4)ccnc2O1 (configuration not stated) | -5.07% (inactive) | –
c1ccc(Cn2nnc3c(NCC4CC4)ncnc32)cc1 | -24.2% (inactive) | –
CSc1nc(C)cc(SC(C(C)=O)C(=O)Nc2ccccc2)n1 (configuration not stated) | – | 26.7 µM (active)
CC(C)(C(=O)N1CCC1(C)C(=O)NS(=O)(=O)c1ccc(Br)cc1)c1ccccc1 (configuration not stated) | -7.26% (inactive) | –
CCOC(=O)c1c(N)sc(C(C)=O)c1C | – | 21.2 µM (active)
CCOC(=O)c1c(NC(=S)SC)sc(C(=O)N2CCc3ccccc3C2)c1C | -5.18% (inactive) | –
O=C(COC(=O)/C=C/c1cn(-c2ccccc2)nc1-c1cccnc1)Nc1ccc(Cl)cc1Cl | 13.1% (inactive) | –
CCCN(CCC)C(=O)C1c2ccccc2Oc2ccccc21 | -4.59% (inactive) | –

SMILES | max response, negative = inhibition | Potency
O=C1NC[C@H](CCCCN2C[C@H](Cc3ccc(O)cc3)N(CC3CCCCC3)C(=O)C2=O)N(CCc2ccccc2)C1=O | -5.25% (inactive) | –
COc1cc(/C=C2\SC(=O)NC2=O)ccc1OCc1ccc(Cl)nc1 | -13.4% (inactive) | –
CCCC(=O)N1CCC1(C)C(=O)NCc1ccc(SC)cc1 (configuration not stated) | 4.65% (inactive) | –
Cc1c(NC(=O)CSc2cccc3cccnc23)c(=O)n(-c2ccccc2)n1C | – | 16.8 µM (active)
CCC(c1nnnn1-c1ccc2c(c1)OCCO2)N1CCN(c2ccc(C(F)(F)F)cn2)CC1 (configuration not stated) | 3.69% (inactive) | –
COc1cccc(Nc2nnc(SCC(=O)N3CC(C)OC(C)C3)s2)c1 (configuration not stated) | 1.98% (inactive) | –
O=C1c2ccccc2C(c2nc3ccccc3[nH]2)N1c1ccccc1 (configuration not stated) | 3.28% (inactive) | –
COc1cccc(CC(=O)OCC(=O)NCc2ccc3c(c2)OCO3)c1 | -5.11% (inactive) | –
COC(=O)c1ccc2nc(-c3ccc(OC)c(OC)c3)c(Cc3ccccc3)n2c1 | -13.8% (inactive) | –
CC(C)Cn1cc(-c2cncc3nccn23)cn1 | -13.4% (inactive) | –
Cc1nnc(SCC(=O)N2CCOCC2)[nH]c1=O | -7.51% (inactive) | –
C[C@H]1CN([C@@H](C)CO)C(=O)c2cc(Br)cnc2O[C@H]1CN(C)S(=O)(=O)c1cccs1 | -9.15% (inactive) | –
CN1CCN(CCCCOc2ccccc2-c2ccccc2)CC1 | -11.3% (inactive) | –
O=[N+]([O-])c1cc(S(=O)(=O)Nc2cccc(Cl)c2)ccc1N=Nc1c(O)[nH]c2ccccc12 | – | 84.4 µM (active)
O=C(NCc1ccc(F)cc1)c1cc(C2CCCCN2C(=O)C2CCCCC2)on1 (configuration not stated) | 2.6% (inactive) | –
O=[N+]([O-])c1cc(Cl)cc(/C=N/NC(=S)Nc2cc(S(=O)(=O)N3CCOCC3)ccc2Cl)c1O | – | 10.6 µM (active)
CCOC(=O)c1sc(=NC(=O)/C=C/c2cccs2)n(C)c1C | – | 26.7 µM (active)
O=C(CCc1ccccc1)Nc1nn[nH]n1 | – | 26.7 µM (active)
COC(=O)c1c(C)c(C)nc(N)c1C#N | -3.28% (inactive) | –
CCOC(=O)C1(C)NC(c2ccco2)C2C(=O)N(c3ccccc3)C(=O)C21 (configuration not stated) | -2.81% (inactive) | –
O=C(N=C1SC2CS(=O)(=O)CC2N1Cc1ccccc1)c1ccccc1 (configuration not stated) | -10.4% (inactive) | –
Cc1ccc(S(=O)(=O)N2CC3C(=O)C[C@@H](c4ccccc4Cl)N(S(=O)(=O)c4ccc(C)cc4)C3CC2c2ccccc2)cc1 (some centres not stated) | 1.78% (inactive) | –
Cc1nn(Cc2ccccc2)c(Cl)c1C(=O)OC1CCOC1=O (configuration not stated) | – | 21.2 µM (active)

SMILES | max response, negative = inhibition | Potency
Cc1cc(C)n2c(NCc3ccccc3)c(CC(C)C)nc2n1 | 4.6% (inactive) | –
CCCOc1ccc(F)cc1-c1cc(C(=O)NCc2ccc(F)cc2)[nH]n1 | -11.9% (inactive) | –
C[C@H]1CN([C@@H](C)CO)C(=O)c2cc(-c3ccccc3F)cnc2O[C@H]1CN(C)C(=O)C1CCOCC1 | -20.8% (inactive) | –
O=C(Nc1ccccc1-c1ccccc1)c1ccccc1[N+](=O)[O-] | -3.58% (inactive) | –
CCN(CC)C(=O)C1=C(C)N(Cc2ccc(F)cc2)C(=O)C(CC(=O)NCc2cccc3ccccc23)C1 (configuration not stated) | -13.9% (inactive) | –
CCCC(=O)N1CCC1(C)C(=O)NCc1ccc(C(C)C)cc1 (configuration not stated) | -11.6% (inactive) | –
CCOC(=O)c1cc(-c2sc(NC(=O)c3ccccc3)nc2C)n(Cc2ccccc2)n1 | 7.73% (inactive) | –
CCCC/S(C)=N/S(=O)(=O)c1ccc(C)cc1 (configuration not stated) | -5.69% (inactive) | –
Cc1ccc(C(=O)Nc2c(-c3ccccc3)[nH][nH]c2=O)cc1 | – | 23.8 µM (active)
O=C(Nc1n[nH]c(C(F)(F)F)n1)c1cccs1 | -23.4% (inactive) | –
CCNC(=O)C1CCCN(C(=O)c2cc(F)ccc2C)CC1 (configuration not stated) | -1.52% (inactive) | –
CC(=O)/C(=N\Nc1ccc(Cl)cc1Cl)Sc1cccc2cccnc12 | – | 4.23 µM (active)
O=C(Nc1cccc2cccnc12)c1ccc2sc([C@H]3C[C@H](O)[C@@H](CO)O3)nc2c1 | 3.77% (inactive) | –
O=C1CCNCCN1[C@H](CO)Cc1ccccc1 | -3.76% (inactive) | –
COc1ccc(NC(=O)C[C@H]2C(=O)N(CCc3ccccc3)C[C@@H]2C)cc1 | -7.3% (inactive) | –
Cn1c(=O)[nH]c(=O)c2c1nc(N(CCO)Cc1ccccc1)n2Cc1ccccc1Cl | -7.01% (inactive) | –
CC1(C)OC(=O)C2=C(C[C@@H](C3CC3)O[C@H]2c2ccc(Cl)cc2)O1 | -2.8% (inactive) | –
Cc1cc(C)c(C=NNc2nc3c([nH]2)c(=O)n(C)c(=O)n3C)c(C)c1 | -11.3% (inactive) | –
Cc1ccc([C@H]2C[C@H](O)[C@@H](n3cc(COC(=O)c4ccccc4)nn3)CN2C(=O)C2CCCCC2)cc1 | -1.5% (inactive) | –
CC1(C(=O)Nc2ccc3c(c2)OCCO3)CN(S(C)(=O)=O)CC(=O)N1Cc1cccc(F)c1 (configuration not stated) | -14.7% (inactive) | –
CCN(CC)CCn1cnc2c1c(=O)[nH]c(=O)n2Cc1ccccc1 | -4.34% (inactive) | –
COCCCNC(=O)c1ccc(CNS(=O)(=O)c2ccc(NC(C)=O)cc2)cc1 | – | 26.7 µM (active)
Cc1ccc(C)c(S(=O)(=O)N2CCN(C(=O)Nc3ccccc3)CC2)c1 | -2.91% (inactive) | –

Source: PubChem BioAssay AID720504 (National Center for Advancing Translational Sciences (NCATS), 2013)
